The entries come from a sample that favours hits as a whole.
Ba CapD inh: CapD enzyme inhibition; z-score (no concentration beside the values); AID 492967; actives 0.23% (n = 140,000); purified CapD enzyme, fluorescence intensity read-out; hits give low values; in the data active means z-score mostly below about -2.9, no sharp cut-off; inactive means mostly above about -1.9
* = called active by the depositor.

SMILES | Ba CapD inh
CCC1C/C(=C/c2ccco2)C(=O)/C(=C/c2ccco2)C1 (centres undefined) | -2.48
CCOC(=O)/C=C(\C)Nc1ccc(CC)cc1 | -0.875
Cc1cc(/C=C2\C(=O)NC(=O)N(c3ccc(F)cc3)C2=O)c(C)n1-c1cccc(C(=O)O)c1 | -1.62
COc1ccc(N(C(C)=O)S(=O)(=O)c2ccc(C)cc2)cc1 | -3.44
CC(=O)C1=NN(c2ccc(C)cc2)C(c2c[nH]c3ccccc23)N1c1ccc(C)cc1 (centres undefined) | -0.44
CN(C)/N=C/c1ccc([N+](=O)[O-])o1 | -4.4*
O=C1/C(=C/c2cccs2)Cc2ccccc21 | -1.29
O=c1cc(O)c2sc(Nc3ccccc3)nc2[nH]1 | 0.055
N#CC1=C(N)NC(=S)C(C(N)=O)C1c1ccccc1 (centres undefined) | -4.49*
Cc1cc(NC(=O)CSc2nccn2-c2ccccc2)no1 | -0.57
Cc1ccc(Nc2c(O)[nH]c(=O)n2N)cc1 | -0.925
O=C(NN1S(=O)(=O)c2ccccc2S1(=O)=O)c1ccc(OCc2ccc(F)cc2)cc1 | -0.595
O=C(ON1C(=O)CCC1=O)c1ccc(Cl)cc1Cl | -3.96*
O=C(NN1S(=O)(=O)c2ccccc2S1(=O)=O)c1ccc(OCc2ccccc2Br)cc1 | -0.185
O=C(ON1C(=O)CCC1=O)c1ccccc1Cl | -0.13
N=C1S/C(=C/c2ccc(-c3ccccc3[N+](=O)[O-])o2)C(=O)N1c1nonc1N | -1.46
Cc1ccc(/C=C2/SC(=O)N(CCC(=O)N3CCN(C)CC3)C2=O)cc1 | -0.82
Cc1cccc(N/C(Sc2ccccc2)=C(/C(Cl)=C(Cl)Cl)[N+](=O)[O-])c1 | -0.56
CCCNC1CCN(Cc2c(OC)cccc2OC)CC1 | -0.375
CC(=O)Oc1ccc(N(C(C)=O)S(=O)(=O)c2ccccc2)cc1 | -4.21*
O=C1c2ccccc2C(=O)N1N1C(=O)c2ccccc2C1=O | 0.02
Cc1ccc(NS(=O)(=O)c2cc(C(F)(F)F)cc(C(F)(F)F)c2)c(N)c1 | -0.43
CCOC(=O)N1CCC(NC2C3CC4CC(C3)CC2C4)CC1 (centres undefined) | 0.295
COc1cc(/C=C2\Oc3ccccc3C2O)cc(Cl)c1OC (centres undefined) | 0.54
CCN(CC)Cc1c(O)ccc2c(=O)c(-c3ccc(OC)c(OC)c3)c(C(F)(F)F)oc12 | -0.02
SMILES | Ba CapD inh
O=C(NCC1CCCO1)c1cc2sc3ccccc3c2s1 (centres undefined) | 4.46
CC(=O)Nc1ccc(-n2c(C)ccc2C)c(C(=O)O)c1 | -4.82*
O=C1NCC(=Nc2ccccc2)C(=O)N1 | 0.245
N#C/C(=C\c1ccco1)C(=O)C1CC1 | -4.28*
COC(=O)c1sccc1N1C(=O)C=CC1=O | 0.26
NC(=S)N/N=C/c1ccco1 | -3.09
CC(=O)Oc1ccc(N(C(C)=O)S(=O)(=O)c2cccs2)cc1 | -2.75
N=C1S/C(=C/c2ccc(-c3ccccc3C(=O)O)o2)C(=O)N1c1nccs1 | -2.13
Cc1nnc2ccc(NCCc3ccc(S(N)(=O)=O)cc3)nn12 | 2.66
CCc1ccc2c(c1)S(=O)(=O)C(C(F)(F)F)CO2 (centres undefined) | -6.58*
CNc1ccccc1C(N)=O | 74.7
CCc1ccc(NC(=O)C2COc3ccccc3O2)cc1 (centres undefined) | -0.195
CCc1c(C)[nH]c(N)nc1=S | -4.37*
C(=Nc1ccccc1)c1ccc(Oc2ccccc2)cc1 | -0.49
CCc1ccc(-n2c(=S)sc3c(=O)[nH]c(SCC4OCCO4)nc32)cc1 | -1.52
CC(=O)Oc1ccccc1N(C(C)=O)S(=O)(=O)c1ccc(C)cc1 | -0.385
NC(=O)c1ccccc1NC(=O)Nc1ccccc1 | 3.7
S=c1[nH]nc(-c2cccnc2)n1/N=C/C=C/c1ccco1 | -2.51
O=C(NN1S(=O)(=O)c2ccccc2S1(=O)=O)c1cc(-c2ccccc2)n[nH]1 | -2.65
COc1ccc(/C=C2/SC(=S)N(CCC(=O)N3CCN(C4=NC(=O)/C(=C\c5ccc(C)cc5)S4)CC3)C2=O)cc1 | -0.375
Cc1cc(C=C2C(=O)CCCC2=O)c(C)n1-c1ccccc1 | -0.495
Nc1c(Nc2ccc(F)cc2)sc2c(O)cc(=O)[nH]c12 | -4.11*
O=C1S/C(=C\c2ccc(F)cc2)C(=O)N1c1ccccc1 | 0.3
Cc1cc(C)nc(SCC(=O)N2c3ccccc3-c3c(ssc3=S)C2(C)C)n1 | -0.24
COc1ccc2oc(/C=C/N(C)C)c(C(=O)c3ccc(Br)cc3)c2c1 | -3.27*
SMILES | Ba CapD inh
COc1ccc(N(C(=O)c2ccccc2)S(=O)(=O)c2ccc(Cl)cc2)cc1 | 0.455
O=C(NCc1ccc2c(c1)OCO2)C(F)(F)F | -0.355
O=C1c2ccccc2CC(=O)c2sccc21 | -6.75*
COC(=O)C1(OC)COc2ccccc2O1 (centres undefined) | 0.61
O=C1NC(=S)N(c2ccc(Br)cc2)C(=O)/C1=C/c1cccn1-c1ccccc1 | -0.31
NC(=O)c1ccccc1NC(=O)c1cccc(Br)c1 | 2.73
